Results as given in PubChem BioAssay AID588852 (The Scripps Research Institute Molecular Screening Center, 2011).
The whole screen tested about 360,000 compounds, of which about 4,600 (1.3%) were called active. The sample holds actives, similar compounds and a random draw of the others, so the mix is not that of the screen. Unmarked numbers belong to inactive results.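 Rule for the calls: active = percent inhibition above its own plate's cutoff, namely the mean of that plate's compound wells plus 3 SD; inactive = the rest.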

Each compound was assayed against Muscarinic acetylcholine receptor M1 (Homo sapiens) (UniProt P11229) (assay: human M1 muscarinic receptor antagonists, primary screen, CHO-K1 cells, Fluo-8 calcium fluorescence, 1536-well (AID 588852;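 note: peak over basal fluorescence ratio during 140 s after agonist addition; 0% = ACh EC80 plus DMSO and 100% = DMSO alone without agonist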)). Conditions: CHO-K1 hM1, Fluo-8 calcium fluorescence, ACh EC80 antagonist; at 3 µM; stronger effect = higher value.
Sequence of Muscarinic acetylcholine receptor M1 (Homo sapiens) (P11229 whole entry, looked up): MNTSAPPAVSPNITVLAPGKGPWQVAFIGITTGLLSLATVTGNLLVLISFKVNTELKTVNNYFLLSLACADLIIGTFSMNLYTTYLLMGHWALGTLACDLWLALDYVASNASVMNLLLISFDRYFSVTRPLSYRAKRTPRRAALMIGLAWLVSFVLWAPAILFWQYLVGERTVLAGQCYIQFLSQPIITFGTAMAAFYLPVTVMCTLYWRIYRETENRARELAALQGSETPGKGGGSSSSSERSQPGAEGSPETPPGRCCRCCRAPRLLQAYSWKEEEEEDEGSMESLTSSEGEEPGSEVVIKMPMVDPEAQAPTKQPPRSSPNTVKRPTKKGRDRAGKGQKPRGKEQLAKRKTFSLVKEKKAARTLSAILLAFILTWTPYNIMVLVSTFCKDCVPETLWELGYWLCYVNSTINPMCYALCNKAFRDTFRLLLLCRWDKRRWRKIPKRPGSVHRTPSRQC

Row | Structure (SMILES) | inhibition
1 | CCN1CCN(c2ccc([N+](=O)[O-])cc2C(=O)c2ccc(Cl)cc2)CC1 | 96.3% (active)
2 | FC(F)(F)Oc1ccc(-c2cn3cccnc3n2)cc1 | 12.5%
3 | O=C(/C=C(O)/C=C/c1ccc(O)cc1)/C=C/c1ccc(O)cc1 | 33.7% (active)
4 | COc1cc(/C=N/Nc2ccc(C)cc2)cc(Br)c1O | 1.92%
5 | CC(C)(C)NC(=O)CSC(=Nc1ccccc1F)NC#N | -1.14%
6 | Cc1cccc(-n2ncc3c(=O)[nH]c(SCC(=O)Nc4cc(C)on4)nc32)c1 | -7.77%
7 | Cc1nc(-c2ccc(F)cc2)c(CC(=O)Nc2cccc(S(=O)(=O)N3CCOCC3)c2)s1 | 0.85%
8 | CC12CCC(=O)C=C1CCC1C2C(O)CC2(C)C1CCC2(O)C(O)CO (stereo not given) | -14.1%
9 | O=C(Nc1cccc2c1N(C(=O)c1ccco1)CCC2)c1ccco1 | -11.2%
10 | CN(C)CCNC(=O)c1cccc(-c2cnc3c(NC=O)cc(-c4cccc(C(F)(F)F)c4)cn23)c1 | 2.76%
11 | CSCCC(c1nnnn1Cc1ccccc1)N1CCN(C/C=C/c2ccccc2)CC1 (stereo not given) | -4.53%
12 | COc1ccc(CNC(=O)COC(=O)c2ccc(C)c(S(=O)(=O)N3CCOCC3)c2)cc1OC | -2.56%
13 | Fc1ccc2[nH]c3c(N4CCSCC4)ncnc3c2c1 | 41.1% (active)
14 | COc1ccc(CCNC(=O)COC(=O)Cc2cc(OC)c(OC)c(OC)c2)cc1 | -5.89%
15 | COc1ccc(-c2csc(Nc3cccc(C)n3)n2)cc1OC | -13.9%
16 | NC(=O)CC[C@@H]1NC(=O)[C@@H]2CCCN2C(=O)c2cc([N+](=O)[O-])cc(F)c2NCCC[C@@H](C(N)=O)NC1=O | -13.1%
17 | COC(=O)C1(S(=O)(=O)C2(C(=O)OC)CCCC2)CCCC1 | -1.25%
18 | CN(CC(=O)Nc1ccc(F)cc1)CC(=O)Nc1ccc(Cl)c(S(=O)(=O)N2CCOCC2)c1 | -20.8%
19 | COc1ccc(C(=O)NN2C(=O)C3C(c4ccccc4)C=CC(c4ccccc4)C3C2=O)cc1 (stereo not given) | 27.3% (active)
20 | CCOC(=O)c1cc2cc(C)ccc2[nH]1 | 6.42%
21 | COc1ccc(NC(=O)NC2CC3CCCC(C2)N3Cc2ccccc2)cc1 (stereo not given) | 1.24%
22 | CC(=O)Nc1cccc(Nc2ccc(C#N)cc2)c1 | -8.06%
23 | CC1(c2cccc(Br)c2)NC(=O)N(CC(=O)NCCC2=CCCCC2)C1=O (stereo not given) | -4.07%
24 | CCNC(=S)N(CCN(CC)CC)Cc1cc2cc3c(cc2[nH]c1=O)OCO3 | -13.5%

Row | Structure (SMILES) | inhibition
25 | CC(C)(C)S(=O)N1Cc2cc(C(=O)NCCCN3CCOCC3)nc(-c3cccc(-c4cc5ccccc5o4)c3)c2[C@H]1CCO (stereo not given in full) | -16.2%
26 | COc1ccc(S(=O)(=O)N2CCCCCC2)cc1C(=O)N(C)Cc1cccc(OC)c1OC | -2.19%
27 | Nc1ncnc2c1ncn2[C@@H]1O[C@H](C(=O)N2CCCN(Cc3ccccc3F)CC2)[C@@H](O)[C@H]1O | -21.5%
28 | COC(=O)c1ccc(CN2CCC(CO)(Cc3ccc(OC)cc3)CC2)cc1 | 53.5% (active)
29 | COc1ccccc1CNS(=O)(=O)c1cc(C(=O)NCc2ccccn2)c(Cl)cc1Cl | 5.67%
30 | Cc1cc2cc3c(cc2nc1SCC(=O)Nc1c(C)cccc1C)CCC3 | -12.5%
31 | COCCn1c(=S)[nH]c2cc(C(=O)NCCc3ccc(OC)c(OC)c3)ccc2c1=O | -6.48%
32 | Cc1ccc(NC(=O)C(C)c2cccc(C(=O)c3ccccc3)c2)cc1 (stereo not given) | 28.2% (active)
33 | Cc1ccc(-n2ncc3c2CCCC3NC(=O)c2cnccn2)cc1C (stereo not given) | -17.9%
34 | Cc1cccc2c1-c1sc(C(=O)NCCCN3CCc4ccccc4C3)cc1CO2 | 58.2% (active)
35 | COc1ccc(S(=O)(=O)Nc2cc(C)on2)cc1NC(C)=O | -12.3%
36 | CC(NC(=O)Nc1ccccc1)c1ccccc1 (stereo not given) | -2.37%
37 | Cc1ccc([C@H]2N[C@]3(CCCN(Cc4ccccc4)C3=O)[C@H]3C(=O)N(Cc4ccccc4)C(=O)[C@@H]23)cc1 | -11.4%
38 | CC(=O)N1CCCc2cc(S(=O)(=O)N3CCCC(C(=O)N4CCN(c5cccc(Cl)c5)CC4)C3)ccc21 (stereo not given) | 57.1% (active)
39 | Cc1ccc(S(=O)(=O)N2CCOCC2)cc1C(=O)OC1CCCCC1=O (stereo not given) | 0.72%
40 | CN(C)CCNC(=O)c1ccc(-c2cn3c(-c4ccc(Oc5ccccc5)cc4)cnc3cn2)cc1 | -3.33%
41 | Cn1nccc1NS(=O)(=O)c1ccc(F)cc1 | -14.9%
42 | CCN(CCCNC(=O)CSc1cc(=O)n(C)c2cc(Cl)ccc12)Cc1ccccc1 | 2.6%
43 | COc1ccccc1CN1CCN(C(c2ccccc2)c2ccccc2)CC1 | 63.6% (active)
44 | Cc1ccc(CN2CCN(Cc3ccc4ncccc4c3)CC2CCO)cc1 (stereo not given) | 5.31%
45 | COc1ccc2[nH]c(=O)c(CN(Cc3cccnc3)S(=O)(=O)c3ccccc3F)cc2c1 | 30.8% (active)
46 | COc1ccccc1C(CNC(=O)c1ccc(C)c(S(=O)(=O)N2CCCCC2)c1)N(C)C (stereo not given) | 101% (active)
47 | OC(c1ccccc1)C(CN1CCOCC1)c1ccccc1 (stereo not given) | -25.3%
48 | CCCN1CNC(=S)N(CCc2ccccc2)C1 | -6.28%

Row | Structure (SMILES) | inhibition
49 | COc1cccc(C(=O)OCC(=O)c2[nH]c(C)c(C(C)=O)c2C)c1 | 8.52%
50 | COc1ccc(/C=N/NC(=O)C(C)N(c2ccc(OC)cc2)S(C)(=O)=O)cc1 (stereo not given) | 3.35%
51 | COc1cc(CN2CCCC(C(=O)c3ccc(SC)cc3)C2)cc(Cl)c1O (stereo not given) | -1.81%
52 | COc1ccc(NC(C(=O)Nc2cccc(C(C)=O)c2)c2ccccc2)cc1 (stereo not given) | -3.24%
53 | Cc1cc2c(cc1C)N1C(=O)c3cc4ccccc4cc3NC(=O)C1C(=O)N2 (stereo not given) | -27%
54 | Cc1ccc(CN2CC(C(=O)NNC(=O)Cn3ccc(C(F)(F)F)n3)CC2=O)cc1 (stereo not given) | -4.1%
55 | CCN1C(=O)[C@@H]2[C@@H]3CN(S(=O)(=O)c4ccccc4C)[C@@H](c4ccc(Cl)cc4)[C@@H]3C(=O)C[C@@H]2C1=O | 4.67%
56 | COc1ccc(C(CNC(=O)c2cccc(S(=O)(=O)Nc3ccc(Br)cc3)c2)N(C)C)cc1 (stereo not given) | -2.85%
57 | CCC(C)C(CO)NC(=O)/C=C/[C@H]1O[C@@H](n2cnc3c(NC(=O)c4ccccc4)ncnc32)[C@H](O)[C@@H]1O (stereo not given in full) | 3.77%
58 | CC(C)(C)N1C(=O)c2c(C(=O)OCc3ccccc3)[nH]c(-c3ccccc3)c2C1=O | -12.3%
59 | O=C(CN1CCCCCC1)Nc1ccc(S(=O)(=O)N2CCCCC2)cc1 | 33.1% (active)
60 | N=c1c2c3c(sc2nc2n1CCCCC2)CCCC3 | 89.3% (active)
61 | C=C(C)c1cccc(C(C)(C)NC(=O)NCCN(CC)CC)c1 | 82.6% (active)
62 | Cc1cc(/C=C2/SC(=O)N(CC(=O)N3CCCC3)C2=O)ccc1N1CCOCC1 | -1.78%
63 | NC(=O)c1ccc(NC(=O)COC(=O)C(Cc2ccccc2)NC(=O)c2ccccc2)cc1 (stereo not given) | 0.83%
64 | Cc1ccc(CN2C(=O)N/C(=C/c3cc(C)n(-c4ccccn4)c3C)C2=O)cc1 | -1.22%
65 | Cc1nc2ccccc2cc1OCc1ccc(F)cc1 | 18% (active)
66 | CCOC(=O)N1CCN(C(=O)c2ccc3c(=O)n(CCc4ccc(OC)c(OC)c4)c(=O)[nH]c3c2)CC1 | 62.3% (active)
67 | COc1ccc(S(=O)(=O)NCCOc2ccccc2)cc1F | -7.76%
68 | O=C1CCN(CCc2ccccc2)CCN1CCOc1ccccc1 | -21.3%
69 | CCn1cc(-c2cc(C(=O)O)on2)c(C)n1 | -5.04%
70 | COc1ccc(CCNC2=C(Cl)C(=O)N(Cc3ccccc3)C2=O)cc1OC | 13.4%
71 | CCCOc1ccc(F)cc1-c1cc(C(=O)Nc2ccc(F)c(Cl)c2)[nH]n1 | 58.9% (active)
72 | CN(C)CCOC(=O)C(c1ccccc1)C1(O)CCCC1 (stereo not given) | 99.4% (active)

Row | Structure (SMILES) | inhibition
73 | CC(C)(C)CC(=O)Nc1nc(C(N)Cc2ccc(C(F)(F)F)cc2)cs1 (stereo not given) | -6.85%
74 | CCN(CC)S(=O)(=O)c1ccc(N2CCOCC2)c(NC(=O)C2CSC3(C)CCC(=O)N23)c1 (stereo not given) | -11.2%
75 | CCOC(=O)c1ccc(N2C(=O)CC(N3CCN(C(=O)c4ccccc4)CC3)C2=O)cc1 (stereo not given) | -7.68%
76 | Cn1c(=O)n(C)c2cc(S(=O)(=O)Nc3ccc(F)cc3)ccc21 | 0.75%
77 | CCCCNC(=O)c1nc(C2CCN(S(=O)(=O)c3ccc(F)c(F)c3)CC2)oc1-c1cccc(C(F)(F)F)c1 | -12%
78 | CCOC(=O)C1=CCC2C(=O)N(Cc3ccccc3)C(=O)C12 (stereo not given) | -8.51%
79 | CCN(CC)CCCC(C)n1c2nc(=O)[nH]c(=O)c-2nc2cc(Cl)ccc21 (stereo not given) | 49.8% (active)
80 | Cc1nc(COc2cc3oc(=O)cc(C)c3cc2Cl)cs1 | -7.17%
81 | COc1ccccc1NC(=S)NC(=O)C(C)C | -7.13%
82 | Cc1onc(C(=O)NN)c1C(=O)N1CCN(C(c2ccccc2)c2ccccc2)CC1 | 4.44%
83 | COc1cc(C(=O)N(C)Cc2cccc(OC)c2OC)ccc1OCC(=O)Nc1cccc(C(F)(F)F)c1 | 5.88%
84 | CCCCN(C)C(=O)c1ccc2c(c1)N(CC)C(=O)c1ccccc1S2(=O)=O | 37.7% (active)
85 | CCc1ccc2c(c1)NC(=O)C2(C)Cc1ccc(OC(F)(F)F)cc1 (stereo not given) | -13.1%
86 | CC/C(=N\NC(=S)NC(C)C)c1ccc(OC(F)F)cc1 | 8.57%
87 | CCc1nc2c(OCc3ccc(F)c(F)c3)cccn2c1N(C)C(=O)c1ccco1 | -7.6%
88 | CCCCCC(O)(CCN1CCCCC1)c1ccccc1 (stereo not given) | 99.8% (active)
89 | CCN1C(=O)[C@H]2[C@@H](c3ccccc3)N[C@]3(CCCN(Cc4ccc(C)cc4)C3=O)[C@H]2C1=O | -5.93%
90 | CCNC(=O)C1(C)CCCN(C(=O)c2c(C)noc2C)C1 (stereo not given) | -8.22%
91 | CCCNC(=S)NC1CC2CCCC(C1)N2CC(C)C (stereo not given) | 29.5%
92 | O=C(Nc1cc(Br)ccc1F)c1nc[nH]c1C(=O)NCc1ccccc1 | -2.93%
93 | C[C@H]1CN([C@@H](C)CO)S(=O)(=O)c2ccc(Br)cc2O[C@H]1CN(C)C(=O)c1cnccn1 | -4.86%
94 | CN(C)C(=O)N1CCNCC1 | -11.2%
95 | COc1ccc(C(CNC(=O)c2cccnc2SC)N2CCOCC2)cc1 (stereo not given) | -5.53%
